A selection: hits, their analogues and other compounds. The true share with any hit is near 21%.
Pf growth 96h: P. falciparum growth inhibition at 96 hour, primary screen for plastid delayed-death inhibitors; P. falciparum luciferase reporter growth, 96 h; Potency, µM (series often up to 28.7 µM), usual class: inhibitors; hit rate 6.9% among 320,000; AID 504834
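Readout is luminescence from an integrated firefly luciferase in P. falciparum. Red cells, 2% hematocrit and 0.05% parasitemia final, were cultured with compound through two parasite generations (96 hours) at 37 C, 5% CO2.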
CHX counter: affects cycloheximide protein synthesis inhibition readout, counter-screen | max response, % | hit rate 12% among 300,000 | AID 2314 | cell reporter, cycloheximide protein synthesis inhibition counterscreen; in the data active = max response mostly above about 13%, no sharp cut-off; inactive = mostly below about 14%; note: read at 38.3 µM for the half of the compounds with a filed dose
NS1 function inh: blocks influenza NS1 protein function | AID 2326 | Potency, µM (highest dose often 46.1 µM) | hit rate 0.4% among 270,000; calls by dose curve; note: actives are rising curves; nearly all actives have a fitted effect of over 50% in size
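OD600 was taken as the measure of yeast growth restored by compound in an NS1-expressing S. cerevisiae strain. Cells had been washed out of glucose medium and diluted 1:100 into galactose -URA medium, pH 6.0.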
Shiga toxin inh: Shiga toxin inhibition; Vero cells, Shiga toxin protein synthesis inhibition reporter; inhibition, % at 38.7 µM; hit rate 9.2% among 290,000; in the data active = inhibition mostly above about 28%, no sharp cut-off; inactive = mostly below about 43%
Pf growth 48h: P. falciparum growth inhibition at 48 hours (one generation); hit rate 5.9% among 310,000; P. falciparum luciferase growth in erythrocytes, 48 h; AID 504832; Potency, µM (series often up to 28.7 µM), usual class: inhibitors
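Luciferase-expressing P. falciparum in infected erythrocytes (2% hematocrit, 0.1% parasitemia final) in RPMI 1640/0.5% Albumax were exposed to compound for 48 hours at 37 C, 5% CO2; growth read as luminescence.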
Giardia FBPA inh: Giardia lamblia aldolase inhibition; AID 2451; hit rate 0.71% among 290,000; Potency, µM (titrated, usually from 59.6 µM), most hits filed as inhibitors; purified Giardia FBPA; A8B2U2; note: nearly all actives have a fitted effect of over 55% in size
Target sequence (A8B2U2 whole entry, looked up): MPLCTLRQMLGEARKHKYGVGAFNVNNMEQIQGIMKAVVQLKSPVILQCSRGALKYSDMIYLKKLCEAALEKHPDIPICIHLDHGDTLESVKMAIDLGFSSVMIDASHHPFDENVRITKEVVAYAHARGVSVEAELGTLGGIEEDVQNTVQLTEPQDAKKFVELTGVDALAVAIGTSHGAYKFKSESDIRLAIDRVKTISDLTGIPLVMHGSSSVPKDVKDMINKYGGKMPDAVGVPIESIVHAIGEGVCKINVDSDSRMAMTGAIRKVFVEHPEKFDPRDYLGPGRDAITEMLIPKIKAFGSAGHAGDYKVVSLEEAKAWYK
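40 nM FBPA preincubated 10 min at RT with compound (up to 57.5 uM final), then substrate plus GAPDH/TPI/NAD/arsenate coupling and diaphorase/resazurin added. Fluorescence read after 20 min at RT, 525/598 nm.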
Hits are given with their value; – = inactive; ? = inconclusive; · = no result shown; [ ] = dose if it differs, or a comment. Unless noted, calls come from the whole dose curve; as a rule, active = well fitted curve in the direction sought with a large enough effect; inconclusive = small, poorly fitted or top-dose-only effect, or another doubt; inactive = no such curve, though single readings can be large; an effect the other way counts as inactive or inconclusive.

SMILES | Pf growth 96h | CHX counter | NS1 function inh | Shiga toxin inh | Pf growth 48h | Giardia FBPA inh
Cc1csc(NC(=O)CSc2nnc(-c3ccoc3C)o2)n1 | – | 41 | – | 70 | – | –
COc1ccc(-c2cc(COc3ccccc3)on2)cc1 | – | 49 | · | 67 | – | –
COc1ccc(S(=O)(=O)O/N=C2\CCSc3ccc(C)cc32)cc1 | ? | – | – | – | 2.9µM | –
CCOc1ccc(NC(=O)CCC(=O)c2ccc(F)cc2)cc1 | ? | – | – | – | – | –
CC1CCCC(NC(=O)c2ccc3c(c2)NC(=O)CS3)C1C (configuration not stated) | – | – | – | – | – | ·
Cc1ccc(S(=O)(=O)N2CCOCC2)cc1NC(=O)CN1CCC(Cc2ccccc2)CC1 | 3.7µM | – | – | – | 13µM | ?
COc1ccc(Cc2nnc(Nc3c(C)cccc3C)o2)cc1OC | – | – | ? | – | ? | –
O=c1cnc2cnc(N3CCNCC3)nc2n1CCc1ccccc1 | · | · | · | · | · | –
CC(C)(C)[Si](C)(C)c1c2c(nc3ccc(OCc4ccccc4)cc13)-c1cccc(=O)n1C2 | · | · | · | · | · | –
CC(C)CNC(=O)CCCc1ccccc1 | – | 43.3 | – | 34.7 | · | –
C=N[C@H](C(=O)N[C@@H]1C(=O)N2[C@@H]1SC(C)(C)[C@@H]2C(=O)O)c1ccccc1 | · | · | · | · | · | –
Cc1ccc2cc(CN(Cc3ccc4c(c3)OCO4)Cc3nnnn3Cc3ccco3)c(=O)[nH]c2c1 | – | – | – | – | ? | –
COc1ccccc1NC(=O)Cc1nnc(SCC(=O)c2ccccc2)n1C | – | – | – | – | – | –
COc1cc(/C=C2\SC(=S)N(CCC(=O)Nc3ccccc3O)C2=O)cc(OC)c1OC | 13.1µM | – | – | – | ? | –
CCC/C(O)=C1\C(=O)CCCC1=NC(C)C(=O)O (configuration not stated) | 3.7µM | – | – | – | ? | ?
Cc1c(Cl)cccc1Nc1nc(N)nc(CN2CCCCCC2)n1 | · | – | – | – | – | –
CCOC(=O)N1CCN(C(=O)c2cc3cc(C)ccc3[nH]2)CC1 | ? | – | – | – | – | –
CC1CCC(C(C)C)C(O)C1 (configuration not stated) | – | – | · | – | – | –
CCc1nnc(NS(=O)(=O)c2ccc(N/C=C\C(=O)c3cccc(OC)c3)cc2)s1 | – | 31.7 | – | 72.3 | – | –
CN(Cc1ccsc1)C(=O)CCc1nnc(CCCc2ccccc2)o1 | – | 47 | – | 124 | – | –
Cc1ccc(C(CC(=O)O)NC(=O)CCNC(=O)c2ccco2)cc1 (configuration not stated) | – | · | · | · | – | ·
C=CCn1c(SCC(=O)N2CCCCC2)nc(O)cc1=O | – | – | – | – | · | –
C#CCSc1nnc(-c2ccc(C)cc2)o1 | 1.17µM | 39.2 | – | 73.2 | – | –
COCn1c2ccccc2c2nnc(C(=O)O)nc21 | · | · | · | · | · | –[12.9 µM]
CC1(c2ccc3ccccc3c2)NC(=O)N(CC(=O)Nc2ncccc2O)C1=O (configuration not stated) | – | · | · | · | – | ·
SMILES | Pf growth 96h | CHX counter | NS1 function inh | Shiga toxin inh | Pf growth 48h | Giardia FBPA inh
Cc1nn(-c2ccccc2[N+](=O)[O-])c(=O)c2ccccc12 | – | – | – | – | – | –
CCn1c(C)nc([N+](=O)[O-])c1Sc1ccc(F)cc1 | 10.4µM | – | – | – | ? | –
CC1=C/C(=N\NC(=S)NCCc2ccccc2)CC(C)(C)C1 | –[5.75 µM] | 23 | – | 82 | – | –
CC(C)(C)C(=O)Nc1nnc(SCc2ccc(F)cc2)s1 | – | 21.6 | – | – | · | –
O=C(CC12CC3CC(CC(C3)C1)C2)N/N=C/c1ccncc1 | ? | – | – | – | ? | –
CCc1c2c(nc3cccc(SC)c13)COC2 | · | · | · | · | · | –
Cc1ccc(Sc2ccc(NC(=O)CCl)cc2)cc1C | 0.83µM | 11 | – | 18 | 1.5µM | –
COC(=O)c1sc(NC(=O)c2cc3c(s2)CCCC3)nc1C | – | 33.7 | – | 26.4 | – | –
CCOCCCNc1nc2ccccc2[nH]1 | ? | 12 | – | – | – | –
CCN(CC)S(=O)(=O)c1ccc(NCc2ccccn2)nc1 | – | – | – | – | – | –
COc1ccc(-n2nc(C(=O)NCC(=O)Nc3cccc(Cl)c3)c3ccccc3c2=O)cc1OC | ? | – | – | – | ? | –
CC1=C(C(N)=O)C(c2cccs2)n2nc(-c3cccc(Cl)c3)nc2N1 (configuration not stated) | – | – | – | – | – | –
COc1ccc(C)cc1N/C(N)=N/c1nc(C)cc(C)n1 | ? | – | · | – | 11.7µM | –
Cc1nc(CCNC(=O)c2ccccc2)cs1 | – | 17 | – | – | – | –
Cc1ccc(CNC(=O)c2ccc(N3CCC4(CC3)CC(c3ccccc3)=NO4)c(NC(=O)c3ccco3)c2)cc1 | 1µM | – | – | – | ? | –
CCC1=NN(C(=O)c2ccc(C)cc2)C(O)(c2ccc(Br)cc2)C1 (configuration not stated) | 13µM | 39 | – | 44 | – | –
Cc1ccc(CNc2ccc(CNc3ncn[nH]3)cc2)cc1 | – | 15.4 | – | – | · | –
Cc1ccc(C(=O)NC(C(=O)Nc2ccccc2)c2ccccc2)cc1 (configuration not stated) | – | – | ? | – | 9.3µM | –
O=C(Oc1ccc(C(=S)N2CCOCC2)cc1)c1cccc(Cl)c1 | – | – | – | – | – | –
COC(=O)c1ccc(C(=O)N2CCCC(N3CCN(c4ccc(F)cc4)CC3)C2)nc1 (configuration not stated) | ? | – | – | – | – | –
COC(=O)C1CN(C(=O)COc2ccc(Cl)cc2C)c2ccccc2O1 (configuration not stated) | ? | – | – | – | 14.7µM | –
Cc1c(C(=O)/C=C/N(C)C)nnn1-c1ccc(Cl)cc1Cl | ? | – | – | 58 | – | –
CCCCCCCCc1nnc(N)s1 | – | 12 | – | – | – | –
O=C(c1ccccc1)c1nn(-c2ccccc2)c2nnc(Cc3ccccc3)c(=O)n12 | 10µM | – | – | – | 10µM | –
COc1ccc(CN2C(=O)c3cccnc3C2=O)cc1S(=O)(=O)N1CCCC(C)C1 (configuration not stated) | 15µM | – | – | – | – | –
SMILES | Pf growth 96h | CHX counter | NS1 function inh | Shiga toxin inh | Pf growth 48h | Giardia FBPA inh
Cc1cc2nccc(-c3ccc(Cl)c([N+](=O)[O-])c3)n2n1 | – | – | · | – | – | –
Cc1sc2ccc3sccc3c2[n+]1C | 15µM | – | – | – | – | –
O=c1[nH]c(CSc2ccccn2)nc2c1cnn2-c1ccccc1 | – | – | – | 31 | – | –
O=C(NN=C1CCCC1)c1cc(Cl)cc(Cl)c1O | ? | – | – | – | – | –
Cc1ccc(C2(C)NC(=O)N(CC(=O)NC3CCCCC3)C2=O)cc1 (configuration not stated) | ? | · | · | · | – | ·
CCCc1ccc2oc(C(=O)N3CCC(COC)C3)c(C)c2c1 (configuration not stated) | ? | 33 | – | · | – | –
CSc1nc2c(c(=O)[nH]c(=O)n2C)n1Cc1ccccc1Cl | 5.2µM | – | – | – | – | –
O=C(Nc1cccc(Cl)c1)c1ccc2c(=O)n3c(nc2c1)CCCCC3 | ? | 40.6 | – | 102.2 | – | –

Assay outcomes deposited in PubChem by National Center for Advancing Translational Sciences (NCATS).
